Test results taken from PubChem BioAssay (Tox21).
“And” between values parts separate entries of the source, which are not always exact repeats. Identical values can stand only once. Records with an inconclusive call do not appear. The source made the active and inactive calls. Calls follow the shape of the dose curve; as a rule, active = well fitted curve in the direction sought with a large enough effect in the repeat runs; inconclusive = weak or mixed curves; inactive = no such curve, though single readings can be large; an effect the other way counts as inactive or inconclusive.

Test system: not listed separately
Assay: qHTS assay to identify aromatase inhibitors - cell viability counter screen (AID 743084);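 also: cells stimulated with testosterone during compound exposure; nearly all actives have a fitted effect of over 55% in size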
Settings: MCF-7 aro ERE viability, CellTiter-Fluor, 24 h; series mostly up to 70.3 µM; activity change, negative = cytotoxicity: at the top concentration
% is scaled to controls: 0 for no effect and ±100 for the full control effect.

Row | SMILES | activity change, negative = cytotoxicity | Potency
1 | CN1CCC(=C2c3ccccc3CC(=O)c3sccc32)CC1 | -5.17% (inactive) | –
2 | O=c1cc(-c2ccccc2)oc2ccccc12 | – | inactive
3 | OC(CCN1CCCCC1)(c1ccccc1)C1CC2C=CC1C2 (stereo not given) | – | inactive
4 | N#Cc1ccc(C2CCCc3cncn32)cc1 (stereo not given) | 12.9% [at 32.5 µM] (inactive) | –
5 | COCCCOCCCOC | 18.1% (inactive) | –
6 | c1ccc([C@H]2CN3CCSC3=N2)cc1 | 16.6% (inactive) | –
7 | Oc1ccc(C2CNCCc3c2cc(O)c(O)c3Cl)cc1 (stereo not given) | -14.5% (inactive) | –
8 | NS(=O)(=O)c1ccccc1Cl | -7.74% (inactive) | –
9 | O=C1NC(=O)[C@@]2(CCOc3ccc(F)cc32)N1 | -3.3% (inactive) | –
10 | CCC=O | 7.25% [at 95 µM] (inactive) | –
11 | OC1CCCCC1c1ccccc1 (stereo not given) | 6.26% (inactive) | –
12 | CC/C=C\CC/C=C/CO | 1.73% (inactive) | –
13 | O=[N+]([O-])c1ccc(F)cc1F | -1.52% [at 95 µM] (inactive) | –
14 | C/C=C(\C)C#N | -0.537% (inactive) | –
15 | C1OCOCO1 | 15.1% [at 95 µM] (inactive) | –
16 | NC(CSCC(=O)O)C(=O)O (stereo not given) | 11.1% (inactive) | –
17 | O=C(O)Cc1ccc(CCNS(=O)(=O)c2ccc(Cl)cc2)cc1 | 1.43% (inactive) | –
18 | O=C(O)CNC(=O)c1ccc([N+](=O)[O-])cc1 | 7.27% (inactive) | –

Row | SMILES | activity change, negative = cytotoxicity | Potency
19 | O=C(O)CCCl | 6.5% [at 95 µM] (inactive) | –
20 | CCCN1CCCC[C@H]1C(=O)Nc1c(C)cccc1C | 4.83% (inactive) | –
21 | CCC(=O)OC(C)c1ccccc1 (stereo not given) | 3.97% (inactive) | –
22 | CC(C)(C)c1nnc(NS(=O)(=O)c2ccccc2)s1 | 4.28% (inactive) | –
23 | N[C@H]1CN(c2c(F)cc3c(=O)c(C(=O)O)cn(C4C[C@H]4F)c3c2Cl)CC12CC2 (stereo not given in full) | 5.31% (inactive) | –
24 | C=CCCCCCCCCC=O | 0.447% (inactive) | –
25 | OCCCC1CCCCC1 | -12.2% (inactive) | –
26 | Nc1c[n+](N2CCOCC2)no1 | 1.13% (inactive) | –
27 | O=C(O)COc1nn(Cc2ccccc2)c2ccccc12 | 15% (inactive) | –
28 | CC(C)CCCC(C)N (stereo not given) | 6.85% (inactive) | –
29 | Cc1ccc(C#N)cc1 | 1.44% (inactive) | –
30 | N=C(N)c1ccc2cc(OC(=O)c3ccc(N=C(N)N)cc3)ccc2c1 | -2.15% (inactive) | –
31 | CCCCC/C=C\CCC=O | 12.9% (inactive) | –
32 | O=C[C@H](O)[C@@H](O)[C@H](O)[C@H](O)CO | – | inactive
33 | C[N+](C)(C)CCCCCC[N+](C)(C)C | 13.7% (inactive) | –
34 | CCCCOCCOCCOCCCC | 25.7% (inactive) | –
35 | CCCCCSCCCCC | 10.7% (inactive) | –

Target: Aryl hydrocarbon receptor (Homo sapiens) (UniProt P35869)
Sequence (P35869 whole entry, looked up): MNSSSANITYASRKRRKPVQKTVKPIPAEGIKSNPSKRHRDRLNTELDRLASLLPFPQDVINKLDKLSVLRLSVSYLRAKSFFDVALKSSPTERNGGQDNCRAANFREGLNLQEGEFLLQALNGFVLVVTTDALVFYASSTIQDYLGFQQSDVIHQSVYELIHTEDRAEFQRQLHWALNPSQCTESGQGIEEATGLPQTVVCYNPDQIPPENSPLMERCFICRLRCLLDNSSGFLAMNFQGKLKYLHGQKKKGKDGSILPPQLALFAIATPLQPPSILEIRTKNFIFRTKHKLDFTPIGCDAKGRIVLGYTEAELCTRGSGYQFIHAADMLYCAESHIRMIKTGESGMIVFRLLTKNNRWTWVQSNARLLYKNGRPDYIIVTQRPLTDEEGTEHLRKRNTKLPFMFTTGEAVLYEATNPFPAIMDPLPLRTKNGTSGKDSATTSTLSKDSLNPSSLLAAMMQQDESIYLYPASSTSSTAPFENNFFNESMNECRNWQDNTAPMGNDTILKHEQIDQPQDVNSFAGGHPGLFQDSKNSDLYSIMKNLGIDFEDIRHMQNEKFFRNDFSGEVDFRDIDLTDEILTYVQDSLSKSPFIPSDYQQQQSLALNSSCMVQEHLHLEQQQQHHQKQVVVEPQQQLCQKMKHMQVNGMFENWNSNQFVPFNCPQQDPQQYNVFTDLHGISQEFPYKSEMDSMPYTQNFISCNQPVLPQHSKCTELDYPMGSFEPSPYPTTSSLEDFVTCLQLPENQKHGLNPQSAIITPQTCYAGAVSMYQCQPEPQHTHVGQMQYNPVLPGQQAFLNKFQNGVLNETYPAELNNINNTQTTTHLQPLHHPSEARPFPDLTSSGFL
Assay: qHTS assay to identify small molecule that activate the aryl hydrocarbon receptor (AhR) signaling pathway (AID 743085); also: nearly all actives have a fitted effect of over 15% in size; also: potency is read from the fitted curve at half-maximal effect;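 as to activation: HG2L7.5c1 human HepG2 liver cells with stably integrated DRE-driven firefly reporter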
Settings: HepG2 AhR-luc (HG2L7.5c1), luciferase, 24 h; series mostly up to 70.3 µM; activation: at the top concentration
Summary of the method: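 Reporter assay in engineered HepG2 line HG2L7.5c1, whose plasmid carries twenty dioxin responsive elements upstream of firefly luciferase. Treatment lasted 24 h at 37C; ONE-Glo luminescence gauged induction.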

Row | SMILES | activation | Potency
36 | CN1CCC(=C2c3ccccc3CC(=O)c3sccc32)CC1 | -1.26% (inactive) | –
37 | O=c1cc(-c2ccccc2)oc2ccccc12 | – | 24.3 µM (active) and 5.91 µM (active)
38 | OC(CCN1CCCCC1)(c1ccccc1)C1CC2C=CC1C2 (stereo not given) | – | inactive
39 | N#Cc1ccc(C2CCCc3cncn32)cc1 (stereo not given) | 0.683% [at 32.5 µM] (inactive) | –
40 | COCCCOCCCOC | -0.598% (inactive) | –
41 | c1ccc([C@H]2CN3CCSC3=N2)cc1 | 2.86% (inactive) | –
42 | Oc1ccc(C2CNCCc3c2cc(O)c(O)c3Cl)cc1 (stereo not given) | -0.85% (inactive) | –
43 | NS(=O)(=O)c1ccccc1Cl | -0.265% (inactive) | –
44 | O=C1NC(=O)[C@@]2(CCOc3ccc(F)cc32)N1 | 3.5% (inactive) | –
45 | CCC=O | -2.42% [at 95 µM] (inactive) | –
46 | OC1CCCCC1c1ccccc1 (stereo not given) | 3.89% (inactive) | –
47 | CC/C=C\CC/C=C/CO | -0.945% (inactive) | –
48 | O=[N+]([O-])c1ccc(F)cc1F | -1.98% [at 95 µM] (inactive) | –
49 | C/C=C(\C)C#N | -2.4% (inactive) | –
50 | C1OCOCO1 | -1.46% [at 95 µM] (inactive) | –
51 | NC(CSCC(=O)O)C(=O)O (stereo not given) | -1.39% (inactive) | –
52 | O=C(O)Cc1ccc(CCNS(=O)(=O)c2ccc(Cl)cc2)cc1 | -0.234% (inactive) | –
53 | O=C(O)CNC(=O)c1ccc([N+](=O)[O-])cc1 | -1.05% (inactive) | –

Row | SMILES | activation | Potency
54 | O=C(O)CCCl | 1.27% [at 95 µM] (inactive) | –
55 | CCCN1CCCC[C@H]1C(=O)Nc1c(C)cccc1C | 0.205% (inactive) | –
56 | CCC(=O)OC(C)c1ccccc1 (stereo not given) | -1.34% (inactive) | –
57 | CC(C)(C)c1nnc(NS(=O)(=O)c2ccccc2)s1 | -0.816% (inactive) | –
58 | N[C@H]1CN(c2c(F)cc3c(=O)c(C(=O)O)cn(C4C[C@H]4F)c3c2Cl)CC12CC2 (stereo not given in full) | -0.841% (inactive) | –
59 | C=CCCCCCCCCC=O | 2.67% (inactive) | –
60 | OCCCC1CCCCC1 | 0.691% (inactive) | –
61 | Nc1c[n+](N2CCOCC2)no1 | 0.0523% (inactive) | –
62 | O=C(O)COc1nn(Cc2ccccc2)c2ccccc12 | -0.135% (inactive) | –
63 | CC(C)CCCC(C)N (stereo not given) | -0.377% (inactive) | –
64 | Cc1ccc(C#N)cc1 | -0.0878% (inactive) | –
65 | N=C(N)c1ccc2cc(OC(=O)c3ccc(N=C(N)N)cc3)ccc2c1 | -0.407% (inactive) | –
66 | CCCCC/C=C\CCC=O | 4.89% (inactive) | –
67 | O=C[C@H](O)[C@@H](O)[C@H](O)[C@H](O)CO | – | inactive
68 | C[N+](C)(C)CCCCCC[N+](C)(C)C | -0.122% (inactive) | –
69 | CCCCOCCOCCOCCCC | -2.39% (inactive) | –
70 | CCCCCSCCCCC | -0.466% (inactive) | –

Test system: not listed separately
Assay: qHTS assay to identify small molecule that activate the aryl hydrocarbon receptor (AhR) signaling pathway - cell viability counter screen (AID 743086);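 also: HepG2 liver cells carrying the AhR DRE luciferase reporter; nearly all actives have a fitted effect of over 45% in size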
Settings: HepG2-AhR-luc viability, CellTiter-Fluor, 24 h; series mostly up to 70.3 µM; viability change, negative = cytotoxic: at the top concentration
Summary of the method: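 Cytotoxicity counter screen: CellTiter-Fluor signal (30 min, 37 C) in 4000 HepG2 cells/well carrying the DRE-luciferase reporter, following 24 h compound exposure at 37 C.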

Row | SMILES | viability change, negative = cytotoxic | Potency
71 | CN1CCC(=C2c3ccccc3CC(=O)c3sccc32)CC1 | -14.3% (inactive) | –
72 | O=c1cc(-c2ccccc2)oc2ccccc12 | -0.996% (inactive) | –
73 | OC(CCN1CCCCC1)(c1ccccc1)C1CC2C=CC1C2 (stereo not given) | -23.7% (inactive) | –
74 | N#Cc1ccc(C2CCCc3cncn32)cc1 (stereo not given) | 6.18% [at 32.5 µM] (inactive) | –
75 | COCCCOCCCOC | 13.6% (inactive) | –
76 | c1ccc([C@H]2CN3CCSC3=N2)cc1 | 2.71% (inactive) | –
77 | Oc1ccc(C2CNCCc3c2cc(O)c(O)c3Cl)cc1 (stereo not given) | -1.41% (inactive) | –
78 | NS(=O)(=O)c1ccccc1Cl | 8.21% (inactive) | –
79 | O=C1NC(=O)[C@@]2(CCOc3ccc(F)cc32)N1 | 0.884% (inactive) | –
80 | CCC=O | 9.57% [at 95 µM] (inactive) | –
81 | OC1CCCCC1c1ccccc1 (stereo not given) | -5.7% (inactive) | –
82 | CC/C=C\CC/C=C/CO | -4.85% (inactive) | –
83 | O=[N+]([O-])c1ccc(F)cc1F | 10.7% [at 95 µM] (inactive) | –
84 | C/C=C(\C)C#N | 6.91% (inactive) | –
85 | C1OCOCO1 | -2.66% [at 95 µM] (inactive) | –
86 | NC(CSCC(=O)O)C(=O)O (stereo not given) | 4.2% (inactive) | –
87 | O=C(O)Cc1ccc(CCNS(=O)(=O)c2ccc(Cl)cc2)cc1 | 5.11% (inactive) | –
88 | O=C(O)CNC(=O)c1ccc([N+](=O)[O-])cc1 | 17.4% (inactive) | –

Row | SMILES | viability change, negative = cytotoxic | Potency
89 | O=C(O)CCCl | 10.9% [at 95 µM] (inactive) | –
90 | CCCN1CCCC[C@H]1C(=O)Nc1c(C)cccc1C | 3.18% (inactive) | –
91 | CCC(=O)OC(C)c1ccccc1 (stereo not given) | 7.04% (inactive) | –
92 | CC(C)(C)c1nnc(NS(=O)(=O)c2ccccc2)s1 | 17.3% (inactive) | –
93 | N[C@H]1CN(c2c(F)cc3c(=O)c(C(=O)O)cn(C4C[C@H]4F)c3c2Cl)CC12CC2 (stereo not given in full) | -1.57% (inactive) | –
94 | C=CCCCCCCCCC=O | -8.95% (inactive) | –
95 | OCCCC1CCCCC1 | -1.93% (inactive) | –
96 | Nc1c[n+](N2CCOCC2)no1 | -3.59% (inactive) | –
97 | O=C(O)COc1nn(Cc2ccccc2)c2ccccc12 | -1.45% (inactive) | –
98 | CC(C)CCCC(C)N (stereo not given) | -3.12% (inactive) | –
99 | Cc1ccc(C#N)cc1 | -0.958% (inactive) | –
100 | N=C(N)c1ccc2cc(OC(=O)c3ccc(N=C(N)N)cc3)ccc2c1 | -11.3% (inactive) | –
101 | CCCCC/C=C\CCC=O | -2.9% (inactive) | –
102 | O=C[C@H](O)[C@@H](O)[C@H](O)[C@H](O)CO | – | inactive
103 | C[N+](C)(C)CCCCCC[N+](C)(C)C | -0.68% (inactive) | –
104 | CCCCOCCOCCOCCCC | 3.65% (inactive) | –
105 | CCCCCSCCCCC | 8.8% (inactive) | –
